# The entries come from a sample that favours hits as a whole.
# ST2 IL33 inh = blocks human ST2 binding to IL-33; 78,000 tested, 2.3% active; AID 1259354; inhibition, % for hits at 17 µM; AlphaLISA ST2-Fc/biotin-IL-33 interaction, 1 h; in the data active means inhibition above about 30%
# Target sequence (Q01638 whole entry, looked up): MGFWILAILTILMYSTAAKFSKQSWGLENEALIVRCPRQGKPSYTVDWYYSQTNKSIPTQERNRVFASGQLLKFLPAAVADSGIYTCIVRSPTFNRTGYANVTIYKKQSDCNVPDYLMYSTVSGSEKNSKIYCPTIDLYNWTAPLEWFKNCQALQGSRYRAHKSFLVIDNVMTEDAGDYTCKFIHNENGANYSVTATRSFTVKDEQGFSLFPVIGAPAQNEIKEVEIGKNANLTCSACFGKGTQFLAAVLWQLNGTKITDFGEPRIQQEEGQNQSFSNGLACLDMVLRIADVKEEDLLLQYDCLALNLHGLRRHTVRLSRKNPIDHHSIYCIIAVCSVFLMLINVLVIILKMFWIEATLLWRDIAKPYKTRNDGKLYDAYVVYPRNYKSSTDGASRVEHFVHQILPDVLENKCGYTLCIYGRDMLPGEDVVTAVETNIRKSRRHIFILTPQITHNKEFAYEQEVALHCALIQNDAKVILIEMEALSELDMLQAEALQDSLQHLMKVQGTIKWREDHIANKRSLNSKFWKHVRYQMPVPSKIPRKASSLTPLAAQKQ
# Numbers stand for hits; - = inactive; ! = not active in a repeat.
SMILES,ST2 IL33 inh
Cc1cc(Sc2nnnn2-c2ccccc2)nc2ccccc12,-
CSc1cccc(NS(=O)(=O)c2ccc(CC(C)C)cc2)c1,-
Cc1ccn2c(NC(=O)COc3ccccc3)c(-c3cccs3)nc2c1,-
Cc1cccc(C)c1-n1nnnc1S(C)(=O)=O,-
O=S(=O)(Nc1cccc(Br)c1)c1ccc(Cl)s1,-
Cc1c(Cl)c(C)c([N+](=O)[O-])c(O)c1C=Nc1ccc(C(=O)O)cc1,-
O=C1/C(=C/c2ccccc2O)N=C2CCCCCN12,39%
Cc1ccc(NC(=O)c2ccc([N+](=O)[O-])cc2)cc1,-
CC(O)c1nc2ccccc2n1CCCOc1ccccc1 (centres undefined),-
O=C(NCc1ccc(Cl)cc1)c1cc(-c2ccc(Br)cc2)on1,-
CC1(C)CC(=O)C2=C(C1)Nc1nc(SCc3ccccc3Cl)nn1C2c1ccncc1 (centres undefined),42%!
COc1ccccc1-c1ccc(C(=O)N2CC[C@H](CO)[C@@H](O)C2)cc1,-
O=C(NCCCN1CCN(c2ccccc2F)CC1)c1ccc2nc3ccsc3c(=O)n2c1,-
COc1ccc(/C=C(/NC(=O)c2ccco2)C(=O)Nc2ccc(Cl)cc2)cc1,-
O=C(NCCN1CCN(c2ccccc2)CC1)c1ccc2nc3cc(Cl)ccc3c(=O)n2c1,-
CCCOc1ccc(C2Oc3ccc(Br)cc3C=C2[N+](=O)[O-])cc1OC (centres undefined),44%
COc1ccc(C2=C/C(=C/c3ccc4c(c3)OCO4)C(=O)O2)c(OC)c1,-
CCCCN(CC)C(=O)c1cc2c(=O)oc3ccccc3c2s1,-
COc1cc2c(cc1OC)C(C(=O)NC1CCCCC1)C1c3ccccc3CCN1C2=O (centres undefined),-
COc1ccc2oc(=O)c(NC(=O)/C=C/c3ccc(Cl)cc3Cl)cc2c1,-
Cc1c(C)n(CC(O)CNc2ccc(Br)cc2)c2ccccc12 (centres undefined),31%
COc1ccc(Cl)cc1NS(=O)(=O)c1ccc(Br)s1,-
O=C(CCC(=O)NC1CCCCCC1)NC1CCCCCC1,-
Oc1ccccc1C=Nc1ccccc1-c1nnc2n1CCCCC2,-
COc1cc(/C=C2/SC(=Nc3ccccc3)NC2=O)cc(Cl)c1O,42%
SMILES,ST2 IL33 inh
O=C(NC1CCCCC1)O[C@@H]1CO[C@H]2[C@@H]1OC[C@@H]2n1nnnc1-c1ccccc1,39%
CCNc1ncc(C(=O)N2CCOC(CCCc3ccccc3)C2)cn1 (centres undefined),-
Cc1n[nH]c(C)c1S(=O)(=O)N1CCC(C(=O)NCc2ccco2)CC1,-
O=C1CCC(C(=O)N2CCCCCCC2)CN1CCc1ccccc1 (centres undefined),-
COc1ccc(NC(=O)CCC2CCCCC2)c([N+](=O)[O-])c1,-
CCCC(C)C(=O)Nc1ccc(OC)cc1OC (centres undefined),-
CC1=C(C(N)=O)C(c2cccnc2)n2nc(SCc3ccccc3Cl)nc2N1 (centres undefined),-
Cc1cccc(CSC2=NCCN2C(=O)c2cc3ccccc3o2)c1,-
Cc1cc(C(=O)NCc2ccc(F)cc2)ccc1[N+](=O)[O-],52.0%
O=C(O)CC1(CC(=O)N[C@H]2CO[C@H]3[C@@H]2OC[C@@H]3Nc2nccc(-c3ccc(-c4ccccc4)cc3)n2)CCCC1,-
CN(Cc1cccnc1)C(Cc1ccccc1)C1CCN(C(=O)C23CC4CC(CC(C4)C2)C3)CC1 (centres undefined),32%
Fc1cccc(-c2nnc3n2N=C(c2ccc(Cl)s2)CS3)c1,30%
CCC(=O)N1CCc2cc(S(=O)(=O)NC(C(=O)NCc3cccnc3)C(C)C)ccc21 (centres undefined),-
CC1=NS(=O)(=O)c2ccccc2N1Cc1cccc(Cl)c1,-
COc1cccc(Nc2cc(C)nc3ccc(Cl)cc23)c1,-
O=C(Oc1ccc(OC(=O)c2cccnc2)c(Br)c1)c1cccnc1,-
O=c1oc2ccc(Br)cc2cc1-c1nnc(-c2ccccc2Br)o1,-
CSc1nnc2c(n1)OC(c1ccco1)N(C(=O)c1ccccc1)c1ccccc1-2 (centres undefined),-
COc1ccccc1/C=C/C1=NC(=C\c2cccc(Cl)c2)/C(=O)O1,34%
CN=C(NS(=O)(=O)c1cc(C)ccc1C)c1ccccc1,-
COc1ccc2nc(SCc3ccc(C)cc3)[nH]c2c1,-
c1cnc(N2CCCC(NCc3cccc(OC4CCCC4)c3)C2)nc1 (centres undefined),-
COc1cc(/C=C2/SC(=Nc3ccccc3Cl)NC2=O)cc(OC)c1,-
Cc1ccc(S(=O)(=O)N2CN3CN(C2)CN(S(=O)(=O)c2ccc(C)cc2)C3)cc1,46.0%
COC(=O)C1C(=O)C2=C(CC1C)NC(C)=C(C(=O)OC1CCCCC1)C2c1ccc(F)cc1 (centres undefined),-
SMILES,ST2 IL33 inh
Cc1ccc2nc(N=C(N)NC(=O)Cc3ccc(Cl)cc3)nc(C)c2c1,30%
CC1(C)C(=O)OC(c2ccc(F)cc2)C(C)(C)C1=O (centres undefined),-
CC(=O)Oc1ccc(C2C(C(=O)OCc3ccccc3)=C(C)N=C3SCCC(=O)N32)cc1 (centres undefined),-
COCCn1c(=O)[nH]c2cc(C(=O)N3CCN(C4CCCCC4)CC3)ccc2c1=O,-
CCOc1cc2c(cc1OCC)C1C(C(=O)N3CCOCC3)c3ccccc3C(=O)N1CC2 (centres undefined),-
CC(C)Oc1ccc(C(=O)N(c2ccc(C(C)C)cc2)C2C=CS(=O)(=O)C2)cc1 (centres undefined),-
CCC(=O)Nc1nc2nc(C(C)C)cc(=O)n2[nH]1,-
O=[N+]([O-])c1cccc2c(Br)[nH]nc12,-
O=C(C1CCN(S(=O)(=O)c2cccs2)CC1)N1CCCC1,-
COc1ccc(-c2csc(=Nc3ccccc3)n2CCCN(C)C)cc1,44.0%
O=C1c2ccccc2C(Nc2ccc(Cl)cc2)N1Cc1ccccc1 (centres undefined),-
O=C(NCC1CCCO1)c1ccccc1Sc1ccc([N+](=O)[O-])cc1 (centres undefined),-
NS(=O)(=O)c1ccc(NC(=O)c2ccccc2)cc1,-
COc1cc(CN2CCN(C=O)CC2)ccc1OCc1ccccc1,-
O=C(O)CNC(=O)/C(=C/c1ccc2c(c1)OCO2)NC(=O)c1ccccc1Cl,-
CC1=C(C(=O)Nc2cc(C)ccn2)C(c2ccccc2C)C2=C(CC(C)(C)CC2=O)N1 (centres undefined),-
Cc1ccc(CCNC(=O)C2CCC(=O)N(CC3CCCCC3)C2)s1 (centres undefined),-
COc1ccccc1C(=O)Nc1ccc(C)c(Cl)c1,-
COC(=O)[C@@H](Cc1cccnc1)NC(=O)[C@H]1CN(C(C)=O)CCN1S(C)(=O)=O,-
CCOc1ccc(S(=O)(=O)N2CCSC2c2ccc(OC)c([N+](=O)[O-])c2)cc1 (centres undefined),-
COc1ccc2nc(N=C(N)N)nc(C)c2c1,-
CCc1nnc(NC(=O)c2sc3nc4c(cc3c2N)CCCCC4)s1,-
CCOc1ccc(/C=C(\C#N)c2nc(-c3ccc(OCC)cc3)cs2)cc1,33.0%
CC1=NN(c2cccc(Br)c2)C(=O)/C1=C/c1ccc(-c2ccc3c(c2)C(=O)OC3)o1,-
O=C(Cn1c2ccccc2c(=O)c2ccccc21)Nc1ccccc1F,-
SMILES,ST2 IL33 inh
COc1cccc(C(=O)Nc2c3c(nn2C(C)(C)C)CS(=O)C3)c1OC (centres undefined),-
O=C1C=C(c2cccs2)C[C@H](c2ccccc2)[C@H]1n1nnc([N+](=O)[O-])n1,41%
COc1ccc(C(=O)NCC(=O)O)cc1,-
COc1ccc2nc(N3CCOCC3)sc2c1,-
CC(C)(C)CN1CCNC(=O)C1CC(=O)NC(C)(C)CN1CCCC1 (centres undefined),-
CCOc1ccc(C2C3=C(CCCC3=O)NC3=C2C(=O)c2ccccc23)cc1 (centres undefined),36%
